From ChEMBL document CHEMBL1157539, “Thousands of chemical starting points for antimalarial lead identification” (Nature, 2010)

What was measured:
Format in all cases: functional
Plasmodium falciparum [1] = assay: GSK_TCMDC: Inhibition of Plasmodium falciparum 3D7 in whole red blood cells, using parasite LDH activity as an index of growth. Test compounds present at 2uM
Plasmodium falciparum [2] = assay: GSK_TCMDC: Inhibition of Plasmodium falciparum Dd2 in whole red blood cells, using parasite LDH activity as an index of growth. Test compounds present at 2uM
HepG2 = assay: GSK_TCMDC: Percent inhibition of human HepG2 cell line. Test compounds present at 10uM.

Row | Compound | Inhibition (Plasmodium falciparum [1]) [%] | Inhibition (Plasmodium falciparum [2]) [%] | Inhibition (HepG2) [%]
1 | COc1cc2c(cc1N1CC(C)NC(C)C1)N(C(=O)c1ccc(-c3ccc(-c4ncc[nH]4)cc3C)cc1)CC2 (configuration not stated) | 98 | 58 | 7
2 | COc1ccccc1CCNc1nc(C)cc(N[C@@H](CC(C)C)C(=O)NCc2cccc(F)c2)n1.O=C(O)C(F)(F)F | 94 | 79 | 20
3 | Cc1ccc(-c2cc(C(=O)Nc3ccc(S(=O)(=O)N4CCCCC4C)cc3)n[nH]2)c(O)c1 (configuration not stated) | 100 | 99 | 37
4 | O=C(C1CCN(C(c2ccccc2)c2ccc(Cl)c(Cl)c2)CC1)N1CC=CC1 (configuration not stated) | 89 | 84 | 1
5 | CCc1nc2nc(C)cc(Nc3ccc4c(c3)OCCO4)n2n1 | 88 | 55 | 8
6 | CN1CCC[C@H]1COc1ccc(CN2CC[C@H](NC(=O)c3ccc(Cl)c(Cl)c3)C2)cc1Cl.O=C(O)C(F)(F)F | 97 | 44 | 53
7 | COc1ccc(Cc2cnc3nc(N)nc(N)c3c2C)cc1.Cl | 90 | 96 | 65
8 | Cc1cccc2nc(-c3ccc(-c4cccc(CNCCNC(=O)c5ccnn5C)c4)s3)[nH]c12.O=C(O)C(F)(F)F | 100 | 87 | 17
9 | FC(F)(F)c1ccc2[nH]c(-c3ccc(-c4cccc(CN5CCN(c6ccncc6)CC5)c4)cc3)nc2c1.O=C(O)C(F)(F)F | 100 | 99 | 82
10 | CCC(CC)OC(=O)C(C)c1cccc(C(=O)c2ccccc2)c1 (configuration not stated) | 93 | 0 | 0
11 | CCn1ccc2c(N3CCCCS3(=O)=O)cc(C(=O)N[C@@H](Cc3ccccc3)[C@H](O)CNC(C)(C)c3cccc(C(F)(F)F)c3)cc21 | 97 | 98 | 6
12 | Fc1ccc(-c2cncc(Nc3ccncc3)n2)cc1 | 88 | 11 | 8
13 | O=C(Nc1ccccc1)N(Cc1ccccc1-c1cccc(CNC2CCCC2)c1)C1CCN(Cc2ccccc2)CC1.O=C(O)C(F)(F)F | 100 | 84 | 36
14 | N#Cc1cccc(NC(=O)Nc2ccc(-c3cccc(-c4nc5cc(F)ccc5[nH]4)c3)cc2)c1 | 100 | 100 | 64
15 | N#Cc1ccc(NC(=O)N2CCCN(CCCCCNC(=O)/C=C/c3ccc(Cl)c(Cl)c3)CC2)cc1 | 100 | 4 | 32
16 | O=C(C=Cc1ccc(Cl)c(Cl)c1)NCCCCCN1CCC(CCNC(=O)/C=C/c2ccccc2)CC1 | 97 | 1 | 25
17 | CC1CCN(C(=O)C(Cc2c[nH]c3ccccc23)NS(=O)(=O)c2ccc(Cl)cc2)CC1 (configuration not stated) | 100 | 99 | 0
18 | Cc1noc(C)c1-c1cccc(CNCc2cccc(-c3ccc(-c4nc5cc(C(F)(F)F)ccc5[nH]4)s3)c2)c1.O=C(O)C(F)(F)F | 100 | 95 | 23
19 | N#Cc1ccc(CN2CCC(Oc3ccc(NC(=O)c4ccco4)cc3Cl)CC2)cc1.O=C(O)C(F)(F)F | 95 | 96 | 7
20 | C=CCn1c(=N)n(CC(O)c2ccc(Cl)c(Cl)c2)c2ccccc21.Cl (configuration not stated) | 91 | 80 | 15

Row | Compound | Inhibition (Plasmodium falciparum [1]) [%] | Inhibition (Plasmodium falciparum [2]) [%] | Inhibition (HepG2) [%]
21 | O=C(Nc1ccc(-c2nc3ccccc3[nH]2)cc1)C1CCCN(CC2CC2)C1 (configuration not stated) | 89 | 8 | 6
22 | O=C(O)C(F)(F)F.O=c1cc(NCCCNCc2cn(S(=O)(=O)c3ccccc3)c3ccccc23)[nH]c2ccccc12 | 91 | 29 | 17
23 | CN1CCCN(c2ccnc3cc4c(cc23)N(C(=O)c2ccc(C(F)(F)F)cc2)CC4)CC1.Cl | 100 | 63 | 10
24 | CCOC(=O)N1CCN(C(=O)Nc2ccc(Cl)cc2)CC1 | 92 | 0 | 4
25 | CCC(c1ccccc1)c1nn2c(-c3cccs3)nnc2s1 (configuration not stated) | 97 | 95 | 10
26 | CCc1c[nH]c2c(N3CCCCC3=O)cc(C(=O)N[C@@H](Cc3ccccc3)[C@H](O)CNCc3cccc(OC)c3)cc12.O=CO | 100 | 99 | 8
27 | Nc1cc(/C=C/c2ccc([N+](=O)[O-])s2)nc2ccccc12 | 98 | 48 | 89
28 | O=[N+]([O-])c1cccc(NC(=S)N2CCCN(Cc3ccc(Cl)cc3Cl)CC2)c1 | 94 | 50 | 3
29 | COc1ccc(-c2cc(-c3ccc(S(C)(=O)=O)cc3)cnc2N)cn1 | 94 | 99 | 5
30 | Cc1cc(NCCC(=O)NCCc2ccccc2)nc(NCCc2ccc(F)cc2)n1.O=C(O)C(F)(F)F | 92 | 7 | 0
31 | CCCC1N=C(N)N=C(N)N1c1cccc(C(F)(F)F)c1.Cl (configuration not stated) | 95 | 7 | 22
32 | O=C(NC1CCN(Cc2ccccc2)CC1)c1cccc(-c2nc3ccc(Cl)cc3[nH]2)c1 | 98 | 0 | 6
33 | CC(Oc1ccc(Cl)cc1)C(=O)Nc1cc(C(F)(F)F)ccc1N1CCOCC1 (configuration not stated) | 97 | 97 | 14
34 | Cc1c(F)cc(C(=O)NC2CC2)cc1-c1ccc2c(cnn2S(=O)(=O)c2ccc(F)c(F)c2)c1 | 91 | 76 | 49
35 | O=C(/C=C/c1ccc(Cl)c(Cl)c1)NC1CCN(CCCNC(=O)c2cccc(Cl)c2)CC1.O=C(O)C(F)(F)F | 100 | 28 | 36
36 | O=C(/C=C/c1cc(C(F)(F)F)ccc1F)NCCCCCN1CCC(c2c[nH]c3ccccc23)CC1 | 88 | 4 | 39
37 | CCCC(C)NC(=O)[C@H](CC1CCCCC1)NC(=O)c1ccc(O)c(-c2ccc(OC)cc2)c1 (some centres not stated) | 89 | 37 | 3
38 | Cc1cc(N[C@@H](Cc2ccccc2)C(=O)NC2CCCC2)nc(NCCCOC(C)C)n1.O=C(O)C(F)(F)F | 92 | 43 | 0
39 | O=C(Nc1cccc(CN2CCCN(Cc3ccc4c(c3)OCO4)CC2)c1)c1cc2ccccc2s1.O=C(O)C(F)(F)F | 95 | 11 | 32
40 | Cc1c2ccncc2c(C)c2c1[nH]c1cc(Cc3ccccc3)c(O)cc12 | 100 | 99 | 99

Row | Compound | Inhibition (Plasmodium falciparum [1]) [%] | Inhibition (Plasmodium falciparum [2]) [%] | Inhibition (HepG2) [%]
41 | CCNc1cc(C(=O)N[C@@H](Cc2ccccc2)[C@H](O)CNCc2cc(OC)cc(OC)c2)cc(N2CCCS2(=O)=O)c1.Cl | 99 | 86 | 0
42 | COc1cccc2cc(C(=O)N[C@@H](CC(C)C)C(=O)NC(/C=N/NC(=O)c3ccccc3)CCc3ccccc3)oc12 (some centres not stated) | 88 | 73 | 8
43 | COc1ccccc1CN1CCC(CNC(=O)c2cc(-c3cccc(C(F)(F)F)c3)cs2)C1.O=C(O)C(F)(F)F (configuration not stated) | 84 | 1 | 25
44 | CCCCCN1CCC(CNS(=O)(=O)c2ccc(C(=O)Nc3cccc(C(F)(F)F)c3)cc2)CC1.O=C(O)C(F)(F)F | 98 | 13 | 13
45 | CC(=O)N(C)C1CCN(Cc2cccc(-c3ccc(-c4nc5cc(C(F)(F)F)ccc5[nH]4)cc3)c2)C1.O=C(O)C(F)(F)F (configuration not stated) | 100 | 94 | 31
46 | N#Cc1ccc(-c2ccc(C(=O)NCCCCN3CC=C(c4ccc5c(c4OCC4CC4)CCCC5)CC3)cc2)cc1 | 100 | 83 | 22
47 | Cc1ccc(Nc2nc(C)cc(NC3CCN(C)CC3)n2)cc1 | 100 | 21 | 14
48 | CN1CCCC(CN2CCN(Cc3ccc(-c4ccc(-c5nc6cc(F)ccc6[nH]5)cc4)cc3)CC2)C1.O=C(O)C(F)(F)F (configuration not stated) | 100 | 98 | 90
49 | Cc1ccc(NC(=O)c2ccc(C(=O)NC3CCN(CC4CCCCC4)CC3)cc2)cc1.O=C(O)C(F)(F)F | 93 | 0 | 36
50 | Cc1ccc(CN2CCCN(Cc3cccc(NC(=O)c4cc5ccccc5s4)c3)CC2)cc1C.O=C(O)C(F)(F)F | 92 | 33 | 44
51 | CC(C)C1=NC(=O)c2cc([N+](=O)[O-])ccc2CN1 | 98 | 0 | 6
52 | Br.Cc1cccc2c(CON3C(N)=NC(N)=NC3(C)C)cccc12 | 94 | 94 | 64
53 | Cc1ccc(NC(=O)NC2CCN(CCCCCNC(=O)/C=C/c3ccc(Cl)c(Cl)c3)CC2)cc1 | 100 | 19 | 41
54 | COc1cc2nc(N3CCC(CNC(=O)c4ccc(-c5ccc(-c6noc(C)n6)cc5)cc4)CC3)nc(N)c2cc1OC | 98 | 100 | 96
55 | O=C(Nc1ccc2nc3n(c(=O)c2c1)CCCCC3)C(=O)N1CCC(Cc2ccccc2)CC1 | 91 | 70 | 12
56 | CC(C)(CN)c1nc(-c2ccc(Cl)c(O)c2)c(-c2ccnc(N)n2)[nH]1 | 95 | 95 | 34
57 | COc1ccc(NS(=O)(=O)c2ccc(C(=O)Nc3ccc(C(F)(F)F)cc3)cc2)cc1N1CCN(CC2CC2)CC1.O=C(O)C(F)(F)F | 92 | 0 | 15
58 | NC1=NC(c2ccccc2)(c2ccccc2)C(=O)N1CCOc1ccccc1 | 90 | 57 | 42
59 | Cc1ccccc1C1CCN(C2CCC(NC(=O)/C=C/c3ccc(F)cc3)CC2)CC1 (configuration not stated) | 87 | 30 | 61
